Assay results reported in PubChem BioAssay (NCATS).
Records with an inconclusive call do not appear. Calls of active or inactive are those of the source. Calls follow the shape of the dose curve; as a rule, active = well fitted curve in the direction sought with a large enough effect; inconclusive = small, poorly fitted or top-dose-only effect, or another doubt; inactive = no such curve, though single readings can be large; an effect the other way counts as inactive or inconclusive.

Assays:
[1] = qHTS assay for measurement of the activity of small molecule inhibitors on Zika virus induced Caspase-3 activity in human iPSC derived neural progenitor cells (hNPCs) (AID 1224857); also: % of control where 0% means no effect; nearly all actives have a fitted effect of over 65% in size
Summary of the method: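 Zika virus (2 FFU/cell) infection of human iPSC-derived NPCs, 6 h, following 1 h compound preincubation. Read-out: Caspase-Glo 3/7 luminescence.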

[2] = qHTS assay for measurement of the activity of small molecule inhibitors on Zika virus induced Caspase-3 activity in human astrocytoma cells (AID 1224859);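 also: plate controls were ZIKV-infected untreated cells for no effect and uninfected cells for full effect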
Summary of the method: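 Caspase activation in ZIKV-infected SNB-19 cells (2 FFU/cell, 6 h) measured by Caspase-Glo 3/7 luminescence after 30 min RT; compound pre-incubated 1 h; normalised to uninfected and infected controls.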

[3] = qHTS assay to identify small molecule inhibitors of chordoma cells - UCH-1 (AID 1259355); also: % is scaled to controls: 0 for no effect and ±100 for the full control effect; nearly all actives have a fitted effect of over 55% in size
Summary of the method: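 Seed 800 cells per well; incubate overnight at 37 C, 5% CO2. Add test compounds (15 concentrations), then the auranofin–topoisomerase-agent combination. Incubate 48hr, add CellTiter-Glo, wait 30min, read luminescence.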

[4] = qHTS assay to identify small molecule inhibitors of chordoma cells - UCH-2 (AID 1259356); also: series mostly up to about 46 µM; % is scaled to controls: 0 for no effect and ±100 for the full control effect

CCC(C(=O)OCCN(CC)CC)c1ccccc1 (stereo not drawn)
inactive: outcome [1] | outcome [2] | Potency [3]

O=C(Nc1ccc(Cl)c(Cl)c1)C1CC1
inactive: outcome [1] | outcome [2] | Potency [3] | Potency [4]

CC(C)C[C@H]1C(=O)N2CCC[C@H]2[C@]2(O)O[C@](NC(=O)[C@@H]3C=C4c5cccc6[nH]c(Br)c(c56)C[C@H]4N(C)C3)(C(C)C)C(=O)N12
inactive: outcome [1] | outcome [2] | Potency [3] | Potency [4]

CCCCOc1cc(C(=O)NCCN(CC)CC)c2ccccc2n1
inactive: outcome [1] | outcome [2] | Potency [3] | Potency [4]

Nc1ccc(/C=C/c2ccc(N)cc2S(=O)(=O)O)c(S(=O)(=O)O)c1
inactive: activity change, negative = inhibition [1] -14.7% [at 0.568 µM] | activity change, negative = inhibition [2] -3.2% [at 0.568 µM] | Potency [3] | Potency [4]

N[C@@H](CCC(=O)N[C@@H](CS)C(=O)NCC(=O)O)C(=O)O
inactive: outcome [1] | outcome [2] | Potency [3] | Potency [4]

CCN(CC)C(=O)N1CCN(C)CC1
inactive: outcome [1] | outcome [2] | Potency [3] | Potency [4]

NC(=O)CC[C@@H]1NC(=O)[C@H](Cc2ccccc2)NC(=O)[C@H](Cc2ccc(O)cc2)NC(=O)CCSSC[C@@H](C(=O)N2CCC[C@H]2C(=O)N[C@@H](CCCN=C(N)N)C(=O)NCC(N)=O)NC(=O)[C@H](CC(N)=O)NC1=O
inactive: outcome [1] | outcome [2] | Potency [3] | Potency [4]

COc1cc2c(cc1OC)C(C(C(=O)N(CCc1ccc(OC)c(OC)c1OC)CCc1ccc(OC)c(OC)c1OC)c1ccccc1)=NCC2 (stereo not drawn)
inactive: outcome [1] | outcome [2] | Potency [3] | Potency [4]

CN(C(=O)CN(CCO)CC(=O)N(C)C(C)(C)Cc1ccccc1)C(C)(C)Cc1ccccc1
inactive: outcome [1] | outcome [2] | Potency [3] | Potency [4]

C[C@]12CC[C@H]3[C@@H](CCC4=CC(=O)CC[C@@]43C)[C@@H]1CC[C@@H]2C(=O)CO
inactive: outcome [1] | outcome [2] | Potency [3] | Potency [4]

C#C[C@]1(O)CC[C@H]2[C@@H]3CCc4cc(OC5CCCC5)ccc4[C@H]3CC[C@@]21C
inactive: outcome [1] | outcome [2] | Potency [3] | Potency [4]

COc1cccc(OC)c1C(=O)N[C@@H]1C(=O)N2[C@@H]1SC(C)(C)[C@@H]2C(=O)O
inactive: outcome [1] | outcome [2] | Potency [3] | Potency [4]

NCCC(O)(P(=O)(O)O)P(=O)(O)O
inactive: outcome [1] | outcome [2] | Potency [3] | Potency [4]

CC(C)COC(=O)OCN1C(=O)CN(CCN2CC(=O)N(COC(=O)OCC(C)C)C(=O)C2)CC1=O
inactive: outcome [1] | outcome [2] | Potency [3] | Potency [4]

CCCCCC=CCC=CCCCCCCCC(=O)OCC
inactive: outcome [1] | outcome [2] | Potency [3] | Potency [4]

O=C(O)CCCCC(=O)O
inactive: outcome [1] | outcome [2] | Potency [3] | Potency [4]

NCCCC[C@H](N[C@@H](CCc1ccccc1)C(=O)O)C(=O)N1CCC[C@H]1C(=O)O
inactive: outcome [1] | outcome [2] | Potency [3] | Potency [4]

N[C@H](CO)C(=O)O
inactive: outcome [1] | outcome [2] | Potency [3] | Potency [4]

CCCCOc1ccc(OCCCN2CCOCC2)cc1
inactive: outcome [1] | outcome [2] | Potency [3] | Potency [4]

CC1=C(C(=O)O)N2C(=O)[C@@H](NC(=O)[C@H](N)c3ccc(O)cc3)[C@H]2SC1
inactive: outcome [1] | outcome [2] | Potency [3] | Potency [4]

c1ccc(-c2ccc(C(c3ccccc3)n3ccnc3)cc2)cc1 (stereo not drawn)
inactive: outcome [1] | outcome [2] | Potency [3] | Potency [4]

Cc1c(C)n(Cc2ccccc2)c2ccc(C(=O)OCCN(C)C)cc12
inactive: outcome [1] | outcome [2] | Potency [3] | Potency [4]

C/C=C/c1ccc(OC)cc1
inactive: outcome [1] | outcome [2] | Potency [3] | Potency [4]

CN=C(NC#N)NCCSCc1csc(N=C(N)N)n1
inactive: outcome [1] | outcome [2] | Potency [3] | Potency [4]

CCN1CCN(c2cc3c(cc2F)c(=O)c(C(=O)O)cn3C2CC2)CC1
inactive: outcome [1] | outcome [2] | Potency [3] | Potency [4]

CCCOC(C(=O)OC1CCN(C)CC1)(c1ccccc1)c1ccccc1
inactive: outcome [1] | outcome [2] | Potency [3] | Potency [4]

CN1C(CCl)Nc2cc(Cl)c(S(N)(=O)=O)cc2S1(=O)=O (stereo not drawn)
inactive: outcome [1] | outcome [2] | Potency [3] | Potency [4]

O=C1OC(c2ccc(O)cc2)(c2ccc(O)cc2)c2ccccc21
inactive: outcome [1] | outcome [2] | Potency [3] | Potency [4]

C[C@]12CC[C@@H]3c4ccc(O)cc4CC[C@H]3[C@@H]1C[C@@H](O)[C@@H]2O
inactive: outcome [1] | outcome [2] | Potency [3] | Potency [4]

CN1CCC(=C2c3ccccc3Sc3ccccc32)CC1
inactive: outcome [1] | outcome [2] | Potency [3] | Potency [4]
